# Reference: ChEMBL document CHEMBL3988442, “University of Dundee, Small-Polar-MMV Screening Library” (2021)
# Hit rate of the full screen: of about 48,000 compounds, about 13,000 (27%) showed an effect of 50% or more. The list shows a part of the results.
# Tested on: Wolbachia pipientis
# Assay: Anti-Wolbachia Cell-Based Screen
# Format: functional
# Design: scale not given: in the data most compounds retested in dose-response had high values
# Conditions: 5 µM
row,SMILES,Percent Effect [%]
1,Cc1nc2cc(-c3nccn3C)nn2c(N2CCCC(O)C2)c1C.Cl (stereo not given),80.29
2,O=C1CC[C@@H]2[C@@H](CCN2S(=O)(=O)C2CC2)N1CC1CC1,105.6
3,Cc1noc(CCCC(=O)NCC(c2ccco2)N2CCCCC2)n1 (stereo not given),-0.8117
4,CC(=O)c1cc2ncc(C(=O)NC3CC3)cc2[nH]1,127.3
5,O=S(=O)(C1CC1)N1CCc2ncc(Cn3cncn3)n2CC1,-7.39
6,COC(=O)c1ccc(N2CCN(C(=O)C3CCC3)C(C)C2)cc1 (stereo not given),-8.706
7,Cc1noc(C)c1C(=O)NCC(O)c1ccc(F)cc1F (stereo not given),3.33
8,COc1ccc(C(=O)N2CCC(c3nccn3C(C)C)CC2)cc1OC,-4.969
9,COc1ncccc1C(=O)N1C[C@@H]2COC[C@]2(CN(C)C)C1.O=C(O)C(F)(F)F.O=C(O)C(F)(F)F,-15.94
10,O=C(O)C(F)(F)F.O=C(O)C(F)(F)F.c1ccc(OC2COC3(CCN(CC4CC4)CC3)C2)nc1 (stereo not given),-30.37
11,Cn1ncc(N2CCC(CNC(=O)[C@@H](N)C3CCCCC3)CC2)cc1=O,-13.96
12,CCCn1nnnc1CSc1nccn1C,1.571
13,CS(=O)(=O)NCCNc1ncnc2cccc(F)c12,8.452
14,O=C(NCc1cn2c(n1)CN(CC1CCOCC1)CC2)C1CCC1.O=C(O)C(F)(F)F,-3.322
15,Cc1ccc(CN2C[C@H]3C(=O)N(CC4CC4)C[C@@]3(C(=O)O)C2)c(F)c1F,26.68
16,CS(=O)(=O)CC(=O)N1C[C@@H]2CN(Cc3ccoc3)CCO[C@@H]2C1,-2.254
17,CCOCC(=O)N1Cc2nccn2CC(CN(C)C)C1 (stereo not given),110.3
18,COc1cc(OC)cc(C(=O)NCc2nn(C)c3c2COCC3)c1,121.8
19,CN1CCN(CC2CC2)C(=O)C12CCN(C(=O)CC(F)(F)F)CC2.O=C(O)C(F)(F)F,112.7
20,CN(C)C(=O)N1CC(C(=O)NCC2CC2)C2(CCOCC2)C1 (stereo not given),105.7
21,Cn1cnnc1C1CCN(C(=O)Cc2ccc3c(c2)OCCO3)CC1,14.42
22,COC[C@H]1CNC(=O)[C@@H]2CCN(Cc3cccc(C)n3)CC[C@H]12,-1.462

row,SMILES,Percent Effect [%]
1,Cl.O=C1CC(NCc2cnc(N3CCCC3)nc2)CN1c1ccccc1 (stereo not given),36.64
2,O=C1NCCCc2[nH]c(Cc3ccc(F)cc3)nc21,-3.55
3,CCn1c(N)nc2cc(C(=O)N3Cc4ccccc4C3)cnc21,-3.386
4,COCCCn1ccnc1-c1cnc(OC)nc1,-18.72
5,Cc1cc(C2CCCN2CCCc2nc3ccccc3o2)on1 (stereo not given),8.097
6,CNC(=O)C(C)(C)N(C)C(=O)c1cc(COc2ccccc2OC)[nH]n1,-2.904
7,COC1CCN(CCNC(=O)NC(C)c2cccc(Cl)c2)CC1 (stereo not given),14.59
8,O=C(c1ccc(O)nc1)N1CCN(C(=O)c2ccc(F)c(F)c2)CC1,-0.8885
9,Cc1cnn(CC2CN(Cc3nc(C4CC4)no3)CCO2)c1 (stereo not given),115.6
10,NCC1CCN(C2CCN(c3ccc(-c4ccco4)cc3)CC2)C1 (stereo not given),-12.7
11,O=C(CCSc1ccccc1)NCCn1nc2ccccn2c1=O,3.117
12,Clc1cccnc1N1CCC(NCc2cccc3cn[nH]c23)C1 (stereo not given),0.5809
13,Nc1ccc(-c2ccc(F)cc2Cl)cn1,-14.84
14,O=C(O)C(F)(F)F.O=S1(=O)NC[C@H]2CCN(Cc3ccccc3)CC[C@H]21,-3.468
15,O=C(CSC(F)(F)F)N1CCC2(CCCN(C3CCOCC3)C2=O)C1 (stereo not given),96.55
16,CC(C)c1noc(CCC(=O)N2CCCC(n3ccnc3)C2)n1 (stereo not given),13.44
17,Cc1ccc(NCCNC(=O)c2cc(CC(C)C)n[nH]2)nn1,121
18,COCCCN1CCCC2(CCN(S(=O)(=O)c3cccnc3)C2)C1=O (stereo not given),-3.769
19,Cc1nc(C(C)(C)NCc2ncc(C(C)C)o2)sc1C,0.4552
20,CN(Cc1ccsc1)C(=O)COC(=O)c1cc(Cl)c[nH]1,107.8
21,CCCNc1ncc(CN2CCC3(CC2)CNC(=O)C3)cn1,-5.134
22,OC(CN1CCN(Cc2nnc(C3CC3)o2)CC1)c1ccccc1 (stereo not given),-2.421

row,SMILES,Percent Effect [%]
1,COc1cc(N2CCc3ncnc(-c4ccncc4)c3CC2)ncn1.O=C(O)C(F)(F)F,4.079
2,CC(C)N1c2sc(-c3ccsc3)nc2CC1C(=O)NC1CC1 (stereo not given),38.95
3,COC(=O)c1ccc(OC)c(OC23CCCN(CC2)C3)c1 (stereo not given),94.41
4,O=C(C1CC(F)(F)C1)N1C[C@@H]2CN(CC3CCCC3)CCO[C@@H]2C1.O=C(O)C(F)(F)F,97.34
5,Cc1nc(CNC(=O)NC2CCN(c3cccc(Cl)c3)C2)no1 (stereo not given),1.056
6,Cc1ncc(CNC2CC(=O)N(CCc3cccc(Cl)c3)C2)n1C (stereo not given),82.2
7,CS(=O)(=O)N1CC[C@H]2O[C@@H](C(=O)NCc3ccco3)CC[C@H]21,-0.8352
8,Cc1nc(C)n(CC(C)C(=O)N2CCC(NS(C)(=O)=O)CC2)n1 (stereo not given),-0.2261
9,CS(=O)(=O)N1C[C@@H]2OCC(=O)N(CC3CC3)[C@@H]2C1,-6.528
10,N#CCCN(Cc1ccco1)C(=O)c1ccc(OCC2CC2)cc1,40.98
11,CC(C)NC(=O)NCc1ccccc1NS(=O)(=O)c1ccccc1,15.1
12,CC(C)c1cc(NC(CCO)c2ccccc2)n2nccc2n1 (stereo not given),9.375
13,O=C(c1ccccn1)N1CCN(C(c2ccccc2)C(F)(F)F)CC1 (stereo not given),20.54
14,CC(C)COCCC(=O)Nc1c(-c2ccc(F)cc2)ncn1C,34.39
15,Cn1ccnc1SCCNc1ccnc(C(F)(F)F)n1,2.447
16,Cc1cc(N2CCc3c(ncn3C)C2)nc(N)n1,-0.5866
17,CC(C)(C)SCCN1CC(=O)N2CC[C@@H](O)C[C@H]2C1=O,105.3
18,Cc1cc2nc(C3CCCCC3)c(-c3ccnc(NCCO)n3)cn2n1,91.18
19,CN1CCN(C(=O)C[C@@H]2COC[C@H]3CN(c4ccncn4)C[C@@H]23)CC1,-4.365
20,O=S(=O)(CC1CC1)c1ncc(CN2CCSCC2)n1CC1CCCO1 (stereo not given),-0.6342
21,Cc1cccnc1CNC[C@H]1Cn2cc(-c3ccccc3)nc2CO1,6.747
